Screening results from PubChem.
Shown are actives, neighbours in structure and some others; about 21% of the full set was active somewhere.
Shiga inhibitor = A qHTS for Small Molecule Inhibitors of Shiga Toxin | inhibition, % at 38.7 µM | actives 9.2% (n = 290,000) | Vero cells, Shiga toxin protein synthesis inhibition reporter; in the data active = inhibition mostly above about 28%, no sharp cut-off; inactive = mostly below about 43%; note: 0% is about no effect
CHX counter = Cycloheximide Counterscreen for Small Molecule Inhibitors of Shiga Toxin; cell reporter, cycloheximide protein synthesis inhibition counterscreen; max response, %; actives 12% (n = 300,000); in the data active = max response mostly above about 13%, no sharp cut-off; inactive = mostly below about 14%; note: read at 38.3 µM for the half of the compounds with a filed dose; 0% is about no effect
Pf growth 48h = Primary qHTS for delayed death inhibitors of the malarial parasite plastid, 48 hour incubation; P. falciparum luciferase growth in erythrocytes, 48 h; Potency, µM (doses to about 28.7 µM), without a hit: at the highest dose activity change, negative = inhibition, actives largely listed as inhibitors; actives 5.9% (n = 310,000); note: potency is the fitted concentration of half-maximal effect; % is set by controls: 0 for no effect and ±100 for the full control effect
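Parasite viability was followed by luminescence of a genomically integrated firefly luciferase. Cultures held 0.1% parasitemia at 2% hematocrit (final), incubated under 5% CO2 at 37 C.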
SARS PLP yeast = qHTS of Yeast-based Assay for SARS-CoV PLP. S. cerevisiae expressing SARS-CoV PLpro, growth rescue. Potency, µM (series often up to 32.9 µM), inactives show top-dose activity, positive = growth rescue, usual class: activators. actives 0.19% (n = 330,000). AID 485353, 2010; calls by dose curve; note: potency is the fitted concentration of half-maximal effect; 0% is about no effect; nearly all actives have a fitted effect of over 55% in size
Pf growth 96h = Primary qHTS for delayed death inhibitors of the malarial parasite plastid, 96 hour incubation | P. falciparum luciferase reporter growth, 96 h | Potency, µM (doses to about 28.7 µM), without a hit: at the highest dose activity change, negative = inhibition, hits mostly inhibitors | actives 6.9% (n = 320,000); note: potency is the fitted concentration of half-maximal effect; % is set by controls: 0 for no effect and ±100 for the full control effect
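Luminescence readout: decreased luciferase signal marks inhibited growth of reporter-expressing P. falciparum in infected red cells (2% hematocrit, 0.05% parasitemia final), exposed to compound two generations (96 h, 37 C, 5% CO2).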
NS1 inh = qHTS Assay for Inhibitors of Influenza NS1 Protein Function; Potency, µM (titrated, usually from 46.1 µM), inactives show top-dose activity, positive = more growth; actives 0.4% (n = 270,000); calls by dose curve; note: potency is the fitted concentration of half-maximal effect; actives are rising curves; nearly all actives have a fitted effect of over 50% in size
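Recovery from NS1-induced slow growth read by OD600 in budding yeast switched to galactose assay medium (pH 6.0, -URA) at 1:100 dilution. Compound 23 nl per well; the matching strain lacking NS1 serves as control.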
* = called active by the depositor; ? = inconclusive; . = no result shown; [ ] = dose if it differs, or a comment. Unless noted, calls come from the whole dose curve; as a rule, active = well fitted inhibition curve with a large enough effect; inconclusive = small, poorly fitted or top-dose-only effect, or another doubt; inactive = no such curve, though single readings can be large or run the other way.

SMILES	Shiga inhibitor	CHX counter	Pf growth 48h	SARS PLP yeast	Pf growth 96h	NS1 inh
COc1ccc(OCC(=O)Nc2ccc3c(c2)nc(CCN2CCN(C)CC2)n3C)cc1	-6	-2	-3%	0%	?	-3%
Cc1oc(CSCCSCc2cc(C(=O)O)c(C)o2)cc1C(=O)O	.	-1	7%	-4%	15µM*	?
CCCCNC(=O)C1CCN(S(=O)(=O)N2CCOCC2)CC1	-3	-4	24%	2%	-14%	.
CC1CCN(CC(O)COCCOc2ccc(Br)cc2)CC1 (configuration not stated)	-7	-4	?	-7%	?	-6%
CC1=CC(C)(C)Nc2ccc(OS(=O)(=O)c3ccc(C)cc3)cc21	40*	31	?	-3%	?	13%
CCOc1ccc(-c2c(C(=O)N/N=C/C3CCCCC3)nnn2-c2nonc2N)cc1	-6	-4	0%	7%	27%	13%
CC#C[C@]1(O)CC[C@H]2[C@@H]3CCC4=CC(=O)CCC4=C3[C@@H](c3ccc(N(C)C)cc3)C[C@@]21C	-17	-5	13µM*	-7%	6.7µM*	-39%
O=C(Cn1cncn1)NCCC(c1ccccc1)c1ccccc1	11	-2	0%	-2%	30%	0%
Cc1ccc(Nc2nc(N)nc(CC#N)n2)cc1	46*	35*	13%	4%	.	?
CC12CCC=CC1C(c1cccc([N+](=O)[O-])c1)N(Cc1ccccc1)C2=O (configuration not stated)	16	7	.	.	.	.
Cc1ccc(-c2cc(-c3n[nH]c(=S)n3C)c3ccccc3n2)cc1	46	21	?	-3%	?	.
Br/C(=N\Nc1nn[nH]n1)c1ccncc1	.	.	.	.	.	-1%
Cn1cc(-c2cc(C(=O)O)on2)cn1	-3	-3	?	1%	65%	-6%
COc1cc2c3nnc(-c4ccc(F)cc4)c-3cn(Cc3cccc(C)c3)c2cc1OC	-10	-3	0.59µM*	0%	0.47µM*	23%
COc1ccc2nc3sc(C(=O)NCCN4CCc5ccccc5C4)cc3cc2c1	53*	43*	9.3µM*	8%	?	2%
COCCn1c(SCC(=O)N2CCCC2)nnc1-c1ccco1	-3	-6	24%	9%	35%	9%
COC(=O)c1ccc(-n2c(C)cc(/C=N/Nc3nc(C)cc(=O)[nH]3)c2C)cc1	22	6	8.3µM*	0%	13µM*	8%
NS(=O)(=O)c1ccc(N2N=C(c3ccccc3)CC2c2ccc(F)cc2)cc1 (configuration not stated)	-4	-3	12µM*	-17%	?	-18%
CCOC(=O)Cn1c(S(=O)(=O)Cc2cccc(F)c2)nc(-c2ccccc2)c1-c1ccccc1	9	7	8.3µM*	-7%	5.9µM*	?
O=C(CCCCn1c(=S)[nH]c2ccsc2c1=O)NCc1ccc2c(c1)OCO2	-10	4	0%	5%	51%	.
CCOc1ccc(C(=O)/C=C/Nc2ccc(S(=O)(=O)N=C(N)N)cc2)cc1	62*	23*	15%	-11%	-91%	-6%
CCN(C(=O)c1cccs1)c1nc(-c2ccc(OC)cc2)cs1	101*	43*	-20%	-1%	?	.
